A short description of assay [1]: NCI Yeast Anticancer Drug Screen. Data for the rad50 strain (AID 155).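 Also: 0% = growth of vehicle-only cultures of the same strain.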 As to conditions: S. cerevisiae rad50 strain growth inhibition, hits give high values. The method in brief: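 DNA repair mutant yeast, compound exposure, growth read-out; inhibition is taken relative to vehicle.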
Assay [2] is described as follows: NCI Yeast Anticancer Drug Screen. Data for the mec2-1 strain (AID 157). To be noted: S. cerevisiae mec2-1 strain, hits give high values. The method in brief:
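Readout is yeast growth inhibition, normalised to vehicle-treated controls, in the mec2-1 strain exposed to compound.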

Assay [3] is described as follows: NCI Yeast Anticancer Drug Screen. Data for the sgs1 mgt1 strain (AID 161).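 Also: 0% = growth of cultures given vehicle only.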 To be noted: S. cerevisiae sgs1 mgt1 strain, hits give high values. The method in brief: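 Growth of a repair-deficient yeast mutant was monitored after compound treatment and expressed as inhibition relative to vehicle-treated cultures.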
A short description of assay [4]: NCI Yeast Anticancer Drug Screen. Data for the cln2 rad14 strain (AID 165).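 Also: 0% = growth equal to vehicle treated cultures.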 To be noted: S. cerevisiae cln2 rad14 strain, hits give high values. The gist of the method:
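Relative to vehicle controls, growth inhibition of compound-treated cln2 rad14 yeast was recorded.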

Assay [5] in a line: NCI Yeast Anticancer Drug Screen. Data for the bub3 strain (AID 167). As to conditions: S. cerevisiae bub3 mutant strain, hits give high values. The method in brief: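 In this screen, a yeast mutant lacking normal mitotic checkpoint function is challenged with compound. Relative growth versus vehicle gives the inhibition value.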
A short description of assay [6]: NCI Yeast Anticancer Drug Screen. Data for the mlh1 rad18 strain (AID 175). To be noted: S. cerevisiae mlh1 rad18 strain growth inhibition, hits give high values. The method in brief:
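Test agents were incubated with a yeast strain of defined genotype (DNA damage repair defect). Inhibition of growth was derived by comparison with vehicle-exposed cultures.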

The mark [7] stands for this setting: at 5.0 µM (retest, dose inferred, filed as 0.5).
Setting [8] is: at 50.0 µM (retest, dose inferred, filed as 5.0).

The record followed here is PubChem BioAssay (NCI).

About 79,000 compounds went through this panel and 15% of them were active in at least one assay; those are over-represented in the sample as a whole. Unmarked numbers belong to inactive results. The source made the active and inactive calls. Rule as the data show it: active = growth inhibition above about 70%; inactive = the rest.

On to `CC(C)N=C(N)/N=C(\N)Nc1ccc2ccc3ccccc3c2c1`, for which the growth inhibition in assay [1] (setting [7]) was 3%; in assay [1] (setting [8]), 99% (active); in assay [1] (at 50.0 µM), 99.8% (active); in assay [2] (setting [7]), -9%; in assay [2] (setting [8]), 99% (active); in assay [2] (at 50.0 µM) it was 25.1%. The growth inhibition in assay [3] (setting [7]) is 12%; in assay [3] (setting [8]) it was 100% (active); in assay [3] (at 50.0 µM) it was 99.7% (active); in assay [4] (setting [7]), 3%; in assay [4] (setting [8]), 100% (active); in assay [4] (at 50.0 µM), 99.5% (active). Moreover, the growth inhibition in assay [5] (setting [7]) was 27%; in assay [5] (setting [8]), 99% (active); in assay [5] (at 50.0 µM), 46.3%; in assay [6] (setting [7]), 41%; in assay [6] (setting [8]) it was 99% (active); in assay [6] (at 50.0 µM), 99.7% (active).

As to `CCCCCCCCCCCC[N+]1(CCCCCCCCCCCC)CCCC(C)C1` (stereo unspecified), the growth inhibition in assay [1] (setting [7]) was 99% (active); in assay [1] (setting [8]) it was 99% (active); in assay [1] (at 50.0 µM), 88.8% (active); in assay [2] (setting [7]), 100% (active); in assay [2] (setting [8]), 94% (active); in assay [2] (at 50.0 µM), 91.3% (active). Also, the growth inhibition in assay [3] (setting [7]) is 100% (active); in assay [3] (setting [8]), 99% (active); in assay [3] (at 50.0 µM) it was 91.1% (active); in assay [4] (setting [7]), 99% (active); in assay [4] (setting [8]), 99% (active); in assay [4] (at 50.0 µM), 88.1% (active). The growth inhibition is 99% (active) in assay [5] (setting [7]); 99% (active) in assay [5] (setting [8]); 90% (active) in assay [5] (at 50.0 µM); 99% (active) in assay [6] (setting [7]); 99% (active) in assay [6] (setting [8]); 88.7% (active) in assay [6] (at 50.0 µM).

For the compound `O=C(Cc1nc2cc(Cl)c(Cl)cc2nc1CC(=O)c1ccccc1)c1ccccc1`, the growth inhibition is -7% in assay [1] (setting [7]); 93% (active) in assay [1] (setting [8]); 96.4% (active) in assay [1] (at 50.0 µM); -9% in assay [2] (setting [7]); 76% (active) in assay [2] (setting [8]); 96.8% (active) in assay [2] (at 50.0 µM). For the same compound, the growth inhibition was -9% in assay [3] (setting [7]); 84% (active) in assay [3] (setting [8]); 96.8% (active) in assay [3] (at 50.0 µM); 7% in assay [4] (setting [7]); 74% (active) in assay [4] (setting [8]); 94.8% (active) in assay [4] (at 50.0 µM). The growth inhibition was -4% in assay [5] (setting [7]); 90% (active) in assay [5] (setting [8]); 96.5% (active) in assay [5] (at 50.0 µM); -9% in assay [6] (setting [7]); 93% (active) in assay [6] (setting [8]); 96% (active) in assay [6] (at 50.0 µM).

In the case of `O=C1c2ccccc2Cc2cccc(Cl)c21`, the growth inhibition in assay [1] (setting [7]) is 15%; in assay [1] (setting [8]), 72% (active); in assay [1] (at 50.0 µM), 88.5% (active); in assay [2] (setting [7]) it was 6%; in assay [2] (setting [8]) it was 15%; in assay [2] (at 50.0 µM) it was 24.3%. The growth inhibition is 4% in assay [3] (setting [7]); 13% in assay [3] (setting [8]); 28.6% in assay [3] (at 50.0 µM); 0% in assay [4] (setting [7]); 5% in assay [4] (setting [8]); 17.4% in assay [4] (at 50.0 µM). Further, the growth inhibition in assay [5] (setting [7]) was 1%; in assay [5] (setting [8]), 19%; in assay [5] (at 50.0 µM), 13.8%; in assay [6] (setting [7]) it was 2%; in assay [6] (setting [8]), 17%; in assay [6] (at 50.0 µM), 33%.

`O=C(/C=C/c1ccccc1)c1ccccc1O`: the growth inhibition in assay [1] (setting [7]) is 9%; in assay [1] (setting [8]) it was 78% (active); in assay [1] (at 50.0 µM) it was 98.5% (active); in assay [2] (setting [7]), 4%; in assay [2] (setting [8]) it was 49%; in assay [2] (at 50.0 µM), 99.2% (active). For the same compound, the growth inhibition in assay [3] (setting [7]) is 4%; in assay [3] (setting [8]), 55%; in assay [3] (at 50.0 µM), 46%; in assay [4] (setting [7]), 2%; in assay [4] (setting [8]), 40%; in assay [4] (at 50.0 µM), 53.6%. For the same compound, the growth inhibition is 1% in assay [5] (setting [7]); 80% (active) in assay [5] (setting [8]); 49.1% in assay [5] (at 50.0 µM); 1% in assay [6] (setting [7]); 78% (active) in assay [6] (setting [8]); 45.6% in assay [6] (at 50.0 µM).

`CCOC(=O)C1C(C(C)C)C2(C#N)C(=N)OC1(C)C2(C#N)C#N` (stereo unspecified): the growth inhibition in assay [1] (setting [7]) is 15%; in assay [1] (setting [8]), 63%; in assay [1] (at 50.0 µM) it was 44.8%; in assay [2] (setting [7]), 6%; in assay [2] (setting [8]), 53%; in assay [2] (at 50.0 µM), 52.2%. Besides, the growth inhibition in assay [3] (setting [7]) is 19%; in assay [3] (setting [8]) it was 58%; in assay [3] (at 50.0 µM) it was 49.8%; in assay [4] (setting [7]) it was 6%; in assay [4] (setting [8]), 37%; in assay [4] (at 50.0 µM), 30.2%. The growth inhibition is 14% in assay [5] (setting [7]); 62% in assay [5] (setting [8]); 39.5% in assay [5] (at 50.0 µM); 18% in assay [6] (setting [7]); 72% (active) in assay [6] (setting [8]); 42.5% in assay [6] (at 50.0 µM).

As to `COc1c(/C=C/C=O)cc2c(c1OC)OCO2`, the growth inhibition is 26% in assay [1] (setting [7]); 73% (active) in assay [1] (setting [8]); -1.75% in assay [1] (at 50.0 µM); 17% in assay [2] (setting [7]); 40% in assay [2] (setting [8]); -6.3% in assay [2] (at 50.0 µM). Moreover, the growth inhibition in assay [3] (setting [7]) was 31%; in assay [3] (setting [8]), 57%; in assay [3] (at 50.0 µM) it was 19.1%; in assay [4] (setting [7]) it was 27%; in assay [4] (setting [8]), 50%; in assay [4] (at 50.0 µM), 20.4%. Further, the growth inhibition in assay [5] (setting [7]) is 21%; in assay [5] (setting [8]), 54%; in assay [5] (at 50.0 µM), 13.5%; in assay [6] (setting [7]), 25%; in assay [6] (setting [8]) it was 61%; in assay [6] (at 50.0 µM), -11.8%.
